Data: PubChem BioAssay (NCI)
Compounds without any hit were thinned out: in the full panel of roughly 83,000, 20% have a hit.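 Compound tested at a single concentration for 48 hours in 96-well plates; a percent growth value below 10 was scored as active.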 Calls of active or inactive are those of the source.

Tests used:
Experiment in all cases: NCI-60 one-dose screen, 48 h (100 = growth as untreated, 0 = no growth, -100 = all killed)
Details in all cases: 10 µM unless noted
NCI-H23 lung = tested on: NCI-H23 lung
NCI-H226 lung = tested on: NCI-H226 lung
NCI-H322M lung = tested on: NCI-H322M lung
HOP-62 NSCLC = tested on: HOP-62 NSCLC
NCI-H460 lung = tested on: NCI-H460 lung
HOP-92 NSCLC = tested on: HOP-92 NSCLC
NCI-H522 lung = tested on: NCI-H522 lung
A549/ATCC NSCLC = tested on: A549/ATCC NSCLC
786-0 renal = tested on: 786-0 renal
COLO 205 colon = tested on: COLO 205 colon

Measured: growth

COc1ccc2c(Nc3ccc(NS(C)(=O)=O)cc3)c3ccccc3nc2c1
active: NCI-H23 lung -18.6% | NCI-H226 lung -27.1% | NCI-H322M lung 9.34% | HOP-62 NSCLC -0.998% | NCI-H460 lung -21.8% | HOP-92 NSCLC -16.6% | NCI-H522 lung -58.6% | A549/ATCC NSCLC -71.2% | COLO 205 colon -74.1%
inactive: 786-0 renal 18.4%

CN(C)C(C(N)=O)c1ccc(Cl)cc1 (centres undefined)
inactive: NCI-H23 lung 104% | NCI-H226 lung 103% | NCI-H322M lung 103% | HOP-62 NSCLC 99.6% | NCI-H460 lung 109% | HOP-92 NSCLC 71.4% | NCI-H522 lung 96.1% | A549/ATCC NSCLC 96.6% | 786-0 renal 96.1% | COLO 205 colon 110%

COc1ccccc1/C=C1\Oc2cc(OCCCN3CCCC3)ccc2C1=O
inactive: NCI-H23 lung 83% | NCI-H226 lung 98.7% | NCI-H322M lung 96.5% | HOP-62 NSCLC 88.5% | NCI-H460 lung 95.9% | HOP-92 NSCLC 63.1% | NCI-H522 lung 104% | A549/ATCC NSCLC 99.9% | 786-0 renal 94% | COLO 205 colon 96.4%

C=C1C(=O)O[C@H]2[C@H]1CC/C(CNC(=O)/C=C/c1ccc(Br)cc1)=C\CC[C@@]1(C)O[C@@H]21
active: NCI-H23 lung -9.66% | NCI-H460 lung 4.75% | HOP-92 NSCLC -26.2% | NCI-H522 lung -71.2% | 786-0 renal -63.4% | COLO 205 colon -64.9%
inactive: NCI-H226 lung 12.3% | NCI-H322M lung 39.6% | HOP-62 NSCLC 41.2% | A549/ATCC NSCLC 14.2%

COc1ccc(Nc2nc(N)nc3c2CCc2occc2-3)cc1
inactive: NCI-H23 lung 92.4% | NCI-H226 lung 97.1% | NCI-H322M lung 95.3% | HOP-62 NSCLC 98.4% | NCI-H460 lung 108% | HOP-92 NSCLC 99.6% | NCI-H522 lung 76.9% | A549/ATCC NSCLC 103% | 786-0 renal 95.5% | COLO 205 colon 116%

COc1nc(N)nc(-n2c(-c3ccc(C)cc3)nc3ccccc32)c1NCc1ccc(C)cc1
inactive: NCI-H23 lung 95.6% | NCI-H226 lung 89% | NCI-H322M lung 90.2% | HOP-62 NSCLC 86.5% | NCI-H460 lung 105% | HOP-92 NSCLC 78.2% | NCI-H522 lung 79.9% | A549/ATCC NSCLC 78.4% | 786-0 renal 90.3% | COLO 205 colon 108%

CC(C)NC(=O)N1C(=O)CCC1NNC(=O)c1ccc([N+](=O)[O-])cc1 (centres undefined)
inactive: NCI-H23 lung 89.8% | NCI-H226 lung 104% | NCI-H322M lung 96.3% | HOP-62 NSCLC 106% | NCI-H460 lung 121% | HOP-92 NSCLC 109% | NCI-H522 lung 93.1% | A549/ATCC NSCLC 104% | 786-0 renal 98.5% | COLO 205 colon 112%

COC(=O)Nc1nc2ccc(C(=O)c3cccc(I)c3)cc2[nH]1
active: NCI-H460 lung 4.52% | NCI-H522 lung -29.2% | COLO 205 colon -29.7%
inactive: NCI-H23 lung 22.1% | NCI-H226 lung 51.4% | NCI-H322M lung 39.4% | HOP-62 NSCLC 37% | HOP-92 NSCLC 51.5% | A549/ATCC NSCLC 15.3% | 786-0 renal 27.2%

COc1cc(/C=C2\C(=O)N(Cc3ccc(Cl)cc3)c3ccccc32)cc(OC)c1OC
inactive: NCI-H23 lung 34.4% | NCI-H226 lung 46.7% | NCI-H322M lung 66.9% | HOP-62 NSCLC 55.9% | NCI-H460 lung 25.2% | HOP-92 NSCLC 44% | NCI-H522 lung 11.4% | 786-0 renal 32.7% | COLO 205 colon 48%
active: A549/ATCC NSCLC 9.8%

COc1cc(C2CC(c3cccc(Nc4ccncc4)c3)=NN2C(C)=O)cc(OC)c1OC (centres undefined)
inactive: NCI-H23 lung 104% | NCI-H226 lung 96.8% | NCI-H322M lung 102% | HOP-62 NSCLC 91.1% | NCI-H460 lung 103% | HOP-92 NSCLC 70.1% | NCI-H522 lung 77.9% | A549/ATCC NSCLC 98.5% | 786-0 renal 88% | COLO 205 colon 95%

COc1cccc(/C=C2\COc3ccc(-c4ccccc4)cc3C2=O)c1
inactive: NCI-H23 lung 44.9% | NCI-H226 lung 65.7% | NCI-H322M lung 45.4% | NCI-H522 lung 25.2% | A549/ATCC NSCLC 37%
active: HOP-62 NSCLC -32.3% | NCI-H460 lung -22.3% | HOP-92 NSCLC -3.57% | 786-0 renal -45.4% | COLO 205 colon -23.4%

ClCC1(Cn2cnc3c(Cl)nc(Cl)nc32)COC1
inactive: NCI-H23 lung 69.1% | NCI-H226 lung 87.7% | NCI-H322M lung 100% | HOP-62 NSCLC 103% | NCI-H460 lung 86.5% | HOP-92 NSCLC 73.1% | NCI-H522 lung 71.9% | A549/ATCC NSCLC 57.5% | 786-0 renal 88.4% | COLO 205 colon 80.2%

O=C(CN1CCOCC1)Nc1ccc2ncnc(Nc3ccc(Oc4cccc(C(F)(F)F)c4)c(Cl)c3)c2c1
inactive: NCI-H23 lung 68.8% | NCI-H226 lung 75% | NCI-H322M lung 16.6% | HOP-62 NSCLC 73.9% | NCI-H460 lung 64.1% | HOP-92 NSCLC 53% | NCI-H522 lung 26% | A549/ATCC NSCLC 51.2% | 786-0 renal 65.3% | COLO 205 colon 76.9%

COc1ccc(C2CC(n3nnnc3-c3ccccc3)=NN2)cc1 (centres undefined)
inactive: NCI-H23 lung 82% | NCI-H226 lung 75.1% | NCI-H322M lung 69.9% | HOP-62 NSCLC 78.4% | NCI-H460 lung 71.2% | HOP-92 NSCLC 80.1% | NCI-H522 lung 47.1% | A549/ATCC NSCLC 60.2% | COLO 205 colon 91.8%

CN1CCN(C(=O)[C@]2(C)CC[C@]3(C)CC[C@]4(C)C(=CC(=O)[C@@H]5[C@@]6(C)CCC(=O)NC(C)(C)[C@@H]6CC[C@]54C)[C@@H]3C2)CC1
inactive: NCI-H23 lung 100% | NCI-H226 lung 91.8% | NCI-H322M lung 107% | HOP-62 NSCLC 89.2% | NCI-H460 lung 102% | HOP-92 NSCLC 64.7% | NCI-H522 lung 90.6% | A549/ATCC NSCLC 94.4% | 786-0 renal 93.5% | COLO 205 colon 110%

COc1ccc(/C=C2\COc3ccc(-c4ccccc4)cc3C2=O)cc1O
inactive: NCI-H23 lung 50.5% | NCI-H226 lung 96.2% | NCI-H322M lung 66.7% | NCI-H460 lung 16.7% | NCI-H522 lung 17.8% | A549/ATCC NSCLC 62% | COLO 205 colon 63.9%
active: HOP-62 NSCLC -41.9% | HOP-92 NSCLC -1.71% | 786-0 renal -21.8%

COc1ccc(C(O)c2cc3c(N)c(C(=O)Nc4cccc(Br)c4C)sc3nc2C)cc1 (centres undefined)
inactive: NCI-H23 lung 32.1% | NCI-H226 lung 56.9% | NCI-H322M lung 46.1% | HOP-62 NSCLC 36.5% | HOP-92 NSCLC 61.5% | A549/ATCC NSCLC 20.5% | 786-0 renal 37.6%
active: NCI-H460 lung -2.32% | NCI-H522 lung -32.7% | COLO 205 colon -7.14%

CCOC(=O)c1c(C)nc2c(c1N)C(=O)C(=O)N2Cc1ccc(C(F)(F)F)cc1
inactive: NCI-H23 lung 69.8% | NCI-H226 lung 73.2% | NCI-H322M lung 97.3% | HOP-62 NSCLC 60.5% | NCI-H460 lung 93.7% | HOP-92 NSCLC 50.3% | NCI-H522 lung 31% | A549/ATCC NSCLC 84.3% | 786-0 renal 33.9% | COLO 205 colon 101%
